Reference: PubChem BioAssay
Where “and” joins values, the source holds several entries; their conditions need not be identical. Identical values can stand only once. Results filed as inconclusive are left out. Calls of active or inactive are those of the source. Unless noted, no cut-off is given here; in the data, nearly all actives have AC50 up to about 26 µM.

Tests used:
[1] = viability loss in pontine glioma line – cell-based, SU-DIPG-XVII, MIPE5.0, CellTiter-Glo, qHTS, dose response (AID 1347060); settings: CellTiter-Glo ATP luminescence;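 for AC50: cells exposed to compound for 48 hours before viability readout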
[2] = viability loss in pontine glioma line – cell-based, SU-DIPG-XIII, MIPE5.0, CellTiter-Glo, qHTS, dose response (AID 1347064; cut-off not given, nearly all actives have AC50 up to about 23 µM;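 for AC50: cells exposed to compound for 48 hours before the viability read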); settings: CellTiter-Glo ATP luminescence
[3] = viability loss in pontine glioma line – cell-based, SU-DIPG-XXV, MIPE5.0, CellTiter-Glo, qHTS, dose response (AID 1347065); settings: CellTiter-Glo ATP luminescence;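 note: cells exposed to compound for 48 hours before ATP readout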
[4] = JHH-DIPG-1 glioma cell viability, MIPE5.0 library, CellTiter-Glo luminescence, qHTS (AID 1347067); settings: JHH-DIPG-1 glioma viability, CellTiter-Glo ATP luminescence;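 note: cells exposed to compound for 48 hours before readout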
[5] = growth inhibition of DIPG cells – cell-based, MIPE5.0 library, qHTS (AID 1347068; cut-off not given, nearly all actives have IC50 up to about 30 µM;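 for IC50: cells exposed to compound for 48 hours before viability readout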); settings: SU-DIPG-XXV viability
[6] = viability loss with induced miR-34 in A549 – imaging, A549 dox-inducible miR-34, nuclei and caspase counts, primary screen (AID 1347080;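 active = compounds whose cell count with miR-34 switched on is under 0.7 times the count with it off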); settings: A549 miR-34 inducible, Hoechst nuclei count, 48 h
[7] = MELAS cybrid and Rieske KO viability enhancers – cell-based, MELAS cybrids, Rieske KO mouse fibroblasts, CellTiter-Glo, primary screen (AID 1508586;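 active = mean z-score across replicates of 1.96 or higher in either the MELAS or the Rieske mutant cell line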;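 note: z relative to plate mean and SD of compound and empty wells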); settings: low glucose

CCCC1(CCC)CCC2(CCN(CCCN(CC)CC)C2)CC1
active: AC50 [1] 7.42 µM | AC50 [2] 4.17 µM | AC50 [3] 6.61 µM | AC50 [4] 3.72 µM | IC50 [5] 10.5 µM

CC(=O)N1CCC[C@H]1C(=O)N[C@@H](Cc1cnc[nH]1)C(=O)N[C@@H](CO)C(=O)N[C@@H](CS)C(=O)N[C@@H](CC(N)=O)C(N)=O
inactive: outcome [1] | outcome [2] | outcome [3] | outcome [4] | outcome [5]

CN[C@@H]1[C@@H](O)[C@@H](O[C@@H]2[C@@H](O)[C@H](O[C@H]3O[C@H](CN)[C@@H](O)[C@H](O)[C@H]3O)[C@@H](N)C[C@H]2NC(=O)C(O)CN)OC[C@]1(C)O (stereo partly specified)
inactive: outcome [1] | outcome [2] | outcome [3] | outcome [4] | outcome [5]

CC(C)(C)C(=O)CN1C(=O)[C@H](NC(=O)Nc2cccc(C(=O)O)c2)CN(C2CCCCC2)c2ccccc21
inactive: outcome [1] | outcome [2] | outcome [3] | outcome [4] | outcome [5]

C=CCN1C[C@H](C(=O)N(CCCN(C)C)C(=O)NCC)CC2c3cccc4[nH]cc(c34)C[C@H]21 (stereo partly specified)
inactive: outcome [1] | outcome [2] | outcome [3] | outcome [4] | outcome [5]

CC(C)c1c(-c2ccccc2)nc2c(C#N)c[nH]n2c1=O
inactive: outcome [1] | outcome [2] | outcome [3] | outcome [4] | outcome [5]

CN1CCN(c2ccc(C(=O)Nc3n[nH]c4ccc(Cc5cc(F)cc(F)c5)cc34)c(NC3CCOCC3)c2)CC1
active: AC50 [1] 2.09 µM | AC50 [2] 4.17 µM | AC50 [3] 2.35 µM | AC50 [4] 3.32 µM | IC50 [5] 5.25 µM

CCOc1ccc(-n2c([C@@H](C)N(Cc3cccnc3)C(=O)Cc3ccc(F)c(C(F)(F)F)c3)nc3ncccc3c2=O)cc1
inactive: outcome [1] | outcome [2] | outcome [3] | outcome [4] | outcome [5]

Cc1[nH]c(/C=C2\C(=O)Nc3ccc(F)cc32)c(C)c1C(=O)NC[C@H](O)CN1CCOCC1
inactive: outcome [5]
active: AC50 [1] 13.2 µM | AC50 [2] 18.6 µM | AC50 [3] 7.42 µM | AC50 [4] 16.6 µM

CC(C)n1cc(-c2ccc3c(c2)N(C)CC3)c2c(NS(=O)(=O)c3ccn(C)n3)ccnc21
inactive: outcome [1] | outcome [2] | outcome [3] | outcome [4] | outcome [5]

COc1cc2c(cc1O)CCN[C@]21CS[C@@H]2c3c(OC(C)=O)c(C)c4c(c3[C@H](COC1=O)N1[C@@H]2[C@H]2c3c(cc(C)c(OC)c3O)C[C@@H]([C@@H]1O)N2C)OCO4
active: AC50 [1] 0.000382 µM | AC50 [2] 0.00135 µM | AC50 [3] 0.00152 µM | AC50 [4] 0.000679 µM | IC50 [5] 0.0241 µM

N#Cc1ccc(N(Cc2ccc(Br)cc2)n2cnnc2)cc1
inactive: outcome [1] | outcome [2] | outcome [3] | outcome [4] | outcome [5]

C[C@@H]1CC(=O)Nc2cccc(-c3cnn(C(C)(C)C)c3)c2N1
inactive: outcome [1] | outcome [2] | outcome [3] | outcome [4] | outcome [5]

C[C@H]1CN(C[C@H](Cc2ccccc2)C(=O)NCC(=O)O)CC[C@@]1(C)c1cccc(O)c1
inactive: outcome [1] | outcome [2] | outcome [3] | outcome [4] | outcome [5]

Cc1c(CN2CCC(Nc3ncnc4sc(CC(F)(F)F)cc34)CC2)ccc2c1cc(C#N)n2Cc1cn[nH]c1
active: AC50 [1] 20.9 µM | AC50 [2] 23.5 µM | AC50 [3] 29.5 µM | AC50 [4] 18.6 µM
inactive: outcome [5]

COC(C)(C)CCn1nc(Nc2c(C)cccc2C)c2cnc(Nc3ccc(OCCN4CCCC4)c(F)c3)nc21
active: AC50 [1] 16.6 µM | AC50 [2] 18.6 µM | AC50 [3] 14.8 µM | AC50 [4] 16.6 µM | IC50 [5] 16.6 µM

O=C1Cc2cc(C(=O)NC3C[C@H]4CC[C@@H](C3)N4S(=O)(=O)CC3CCN(CCCC(F)(F)F)CC3)c(Cl)cc2N1 (stereo partly specified)
inactive: outcome [1] | outcome [2] | outcome [3] | outcome [4] | outcome [5]

NS(=O)(=O)NCCNc1nonc1C(=Nc1ccc(F)c(Br)c1)NO
inactive: outcome [1] | outcome [2] | outcome [3] | outcome [4] | outcome [5]

C=CC(=O)Nc1cccc(Oc2nc(Nc3ccc(N4CCN(C)CC4)cc3)nc3ccsc23)c1
active: AC50 [1] 8.33 µM | AC50 [2] 13.2 µM | AC50 [3] 9.34 µM | AC50 [4] 10.5 µM | IC50 [5] 0.59 µM

CN(C)C/C=C/C(=O)Nc1ccc(C(=O)N2CCC[C@@H](Nc3ncc(Cl)c(-c4c[nH]c5ccccc45)n3)C2)cc1
active: AC50 [1] 0.59 µM | AC50 [2] 0.295 µM | AC50 [3] 0.235 µM | AC50 [4] 0.332 µM | IC50 [5] 0.833 µM

Cc1cc2cc(Oc3ccnc(Nc4cccc(CS(=O)(=O)NCCN(C)C)c4)n3)ccc2[nH]1
active: AC50 [1] 4.68 µM | AC50 [2] 8.33 µM | AC50 [3] 5.9 µM | AC50 [4] 20.9 µM | IC50 [5] 18.6 µM

C1=C/COCc2cc(ccc2OCCN2CCCC2)Nc2nccc(n2)-c2cccc(c2)COC/1
active: AC50 [1] 2.95 µM | AC50 [2] 2.95 µM | AC50 [3] 2.09 µM | AC50 [4] 4.17 µM | IC50 [5] 2.95 µM

CCCCNc1ncc2c(-c3ccc(CN4CCN(C)CC4)cc3)cn(C3CCC(O)CC3)c2n1 (stereo unspecified)
active: AC50 [1] 1.48 µM and 1.32 µM | AC50 [2] 2.35 µM and 1.86 µM | AC50 [3] 742 nM and 934 nM | AC50 [4] 3.32 µM and 2.95 µM | IC50 [5] 3.32 µM

CO[C@@H](C)Cn1c(=O)n(C)c2cnc3ccc(-c4cncc(C(C)(C)O)c4)cc3c21
active: AC50 [1] 0.934 µM | AC50 [2] 1.86 µM | AC50 [3] 0.59 µM | AC50 [4] 1.05 µM | IC50 [5] 1.48 µM

CC(C)c1cc(CNc2nc(Nc3cc(C4CC4)[nH]n3)cc(N3CCN(C)CC3)n2)on1
active: AC50 [1] 0.186 µM | AC50 [2] 0.166 µM | AC50 [3] 0.0833 µM | AC50 [4] 0.468 µM | IC50 [5] 0.525 µM

O=C([C@@H](Cc1cccc(C(F)(F)F)c1)NS(=O)(=O)c1cc(F)c2c(c1)CCNC2)N1CCCC1
inactive: outcome [1] | outcome [2] | outcome [3] | outcome [4] | outcome [5]

Cc1cc(Oc2ccc3nc(COc4ccc(CC5SC(=O)NC5=O)cc4)n(C)c3c2)cc(C)c1N (stereo unspecified)
inactive: outcome [1] | outcome [2] | outcome [3] | outcome [4] | outcome [5]

CS(=O)(=O)c1ccc(Oc2cc(F)cc(C#N)c2)c2c1[C@H](O)C(F)(F)C2
inactive: outcome [1] | outcome [2] | outcome [3] | outcome [4] | outcome [5]

CN(C)Cc1ccc(S(=O)(=O)n2ccc(/C=C/C(=O)NO)c2)cc1
active: AC50 [1] 9.34 µM | AC50 [2] 5.9 µM | AC50 [3] 6.61 µM | AC50 [4] 9.34 µM | IC50 [5] 7.42 µM

CCN1CCN(Cc2ccc(NC(=O)c3ccc(C)c(NC(=O)c4cncc(-c5cccs5)c4)c3)cc2C(F)(F)F)CC1
active: AC50 [1] 5.9 µM | AC50 [2] 14.8 µM | AC50 [3] 1.05 µM | AC50 [4] 2.63 µM | IC50 [5] 4.17 µM

Cc1cc(C)cc(NC(=O)Cc2ccc(OC(C)(C)C(=O)O)cc2)c1
-0.194: z-score ([7]; Rieske KO mouse fibroblast survival, CellTiter-Glo 72 h)
0.66: fold change ([6]; measured here: relative caspase fold change +Dox/-Dox)
8990: cell count ([6]; measured here: total cells with miR-34 induction, stronger effect = lower value)
inactive: outcome [1] | outcome [2] | outcome [3] | outcome [4] | outcome [5] | fold change ([6]; stronger effect = lower value, cell number ratio, induced over uninduced) 0.94 | z-score ([7]; MELAS cybrid survival, CellTiter-Glo 48 h, stronger effect = higher value) -0.243
9560: cell count ([6]; measured here: total cells without miR-34 induction)
